DT40 TDP1 CPT: qHTS for Inhibitors of human tyrosyl-DNA phosphodiesterase 1 (TDP1): qHTS in cells in presence of CPT; chicken DT40 Tdp1-/-;hTDP1 cells + 20 nM CPT, ATP luminescence, 48 h; Potency, µM (highest dose often 46.2 µM), without a hit: top-dose activity change, negative = growth inhibition, usual class: inhibitors; 12% of 420,000 active; note: nearly all actives have a fitted effect of over 55% in size
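Chicken DT40 Tdp1-/- cells complemented with human TDP1, 400 cells/well, exposed to compounds plus 20 nM camptothecin for at least 48 h at 37 C; viability read as ATP content by CellTiter-Glo luminescence.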
TDP1 inh: qHTS Assay for Inhibitors of Tyrosyl-DNA Phosphodiesterase (TDP1); 0.28% of 350,000 active; recombinant TDP1, AlphaScreen DNA substrate cleavage; Potency, µM (highest dose often 130 µM), without a hit: at the highest dose activity change, negative = inhibition, most hits filed as inhibitors; Tyrosyl-DNA phosphodiesterase 1 (Homo sapiens), Q9NUW8; note: nearly all actives have a fitted effect of over 40% in size
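Recombinant human Tdp1 (E. coli-expressed, 1 nM final) preincubated with compounds 15 min at room temperature, then 5'-biotin/3'-phosphotyrosine-FITC DNA substrate (15 nM final) added for 5 min. AlphaScreen beads (10 ug/ml final) added 10 min; cleavage lowers signal.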
Gal4-VP16 FLuc: VP16 counterscreen qHTS for inhibitors of ROR gamma transcriptional activity; Potency, µM (titrated, usually from 53.6 µM), inactives show at the top dose activity, negative = inhibition, usual class: inhibitors; 3.5% of 310,000 active; Drosophila S2 Gal4-VP16 UAS-luciferase, luminescence, 20 h;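 note: Gal4-VP16 expression switched on by copper sulfate through the metallothionein promoter; nearly all actives have a fitted effect of over 50% in size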
RORg inh: qHTS for inhibitors of ROR gamma transcriptional activity. Nuclear receptor ROR-gamma (Mus musculus), P51450. Drosophila S2 Gal4-RORgamma UAS-luciferase reporter, 20 h. Potency, µM (series often up to 53.6 µM), inactives show top-dose activity change, negative = inhibition, actives largely listed as inhibitors. 5.4% of 310,000 active. AID 2551, 2010; note: nearly all actives have a fitted effect of over 60% in size
Target sequence (P51450 whole entry, looked up, the tested form may be a part): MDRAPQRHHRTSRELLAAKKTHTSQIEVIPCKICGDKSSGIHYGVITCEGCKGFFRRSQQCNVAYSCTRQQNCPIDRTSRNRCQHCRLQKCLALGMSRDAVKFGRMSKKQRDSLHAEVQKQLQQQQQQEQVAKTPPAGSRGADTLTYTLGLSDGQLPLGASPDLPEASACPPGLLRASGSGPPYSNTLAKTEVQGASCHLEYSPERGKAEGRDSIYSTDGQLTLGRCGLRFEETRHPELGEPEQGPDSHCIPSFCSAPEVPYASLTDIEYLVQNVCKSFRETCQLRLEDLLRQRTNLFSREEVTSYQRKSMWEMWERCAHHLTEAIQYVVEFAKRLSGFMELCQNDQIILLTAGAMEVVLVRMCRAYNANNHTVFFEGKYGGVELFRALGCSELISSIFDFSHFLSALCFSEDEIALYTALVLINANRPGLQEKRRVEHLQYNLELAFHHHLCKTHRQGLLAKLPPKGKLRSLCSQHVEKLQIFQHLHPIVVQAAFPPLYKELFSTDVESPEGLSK
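ROR gamma transcriptional activity was tracked as Gal4-UAS luciferase output in stably transfected Drosophila Schneider cells, with compound added 1 hr before 700 uM copper sulfate induction and a 20 hr ambient-temperature incubation.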
TDP1 cell noCPT: qHTS for Inhibitors of human tyrosyl-DNA phosphodiesterase 1 (TDP1): qHTS in cells in absence of CPT | DT40 Tdp1-/- hTDP1 cells, no CPT, ATP luminescence, 48 h | 15% of 420,000 active | Potency, µM (top dose mostly 46.2 µM), inactives show top-dose activity change, negative = growth inhibition, hits mostly inhibitors; note: nearly all actives have a fitted effect of over 55% in size
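Cells were dispensed at 400 per well, compounds added by pin tool, plates incubated ≥48 hr at 37 °C, then CellTiter-Glo added for 30 min at room temperature before luminescence reading. Line: DT40 Tdp1-/- complemented with hTDP1; camptothecin omitted.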
* marks the source's active call; other numbers are inactive results; ? = inconclusive; · = no result shown; [ ] = remark or other dose. This is a sample that favours compounds with a hit; in the whole collection about 19% have one here. Calls come from the whole dose curve; as a rule, active = well fitted curve in the direction sought with a large enough effect; inconclusive = small, poorly fitted or top-dose-only effect, or another doubt; inactive = no such curve, though single readings can be large; an effect the other way counts as inactive or inconclusive. % is set by controls: 0 for no effect and ±100 for the full control effect; potency is the fitted concentration of half-maximal effect.

SMILES	DT40 TDP1 CPT	TDP1 inh	Gal4-VP16 FLuc	RORg inh	TDP1 cell noCPT
CC(=O)Nc1ccc(C(=O)NNC(=O)c2csc(N3CCOCC3)n2)cc1	?	·	·	·	7.3µM*
O=c1c2cn[nH]c2[nH]c(=S)n1-c1ccccc1F	0%	6%	-1%	6%	0%
COc1ccc(CNCCC(c2ccc(OC(C)C)cc2)c2ccccc2OC)cc1 (centres undefined)	13µM*	·	?	?	12µM*
CC(C)(C)N(NC(=O)Nc1ccc(F)cc1)C(=O)c1ccccc1	-6%	-5%	-3%	-16%	-14%
CCOC(=O)c1cnc2ccc(OCC)cc2c1N1CCN(c2cccc(Cl)c2)CC1	16µM*	3%	·	·	8.2µM*
CCOc1nc2ccccc2cc1C=O	2.3µM*	6%	-10%	-1%	2.6µM*
CC(=O)c1cccc(NS(=O)(=O)c2cc(-c3cnc(C4CC4)o3)ccc2C)c1	5.8µM*	6%	-15%	-1%	5.2µM*
O=C(N/N=C/C=C/c1ccccc1)c1ccc(Br)cc1	-20%	9%	4.5µM*	3.2µM*	-24%
COc1ccc(Cn2c(=O)[nH]c3cc(C(=O)N4CCN(c5ccc(OC)cc5)CC4)ccc3c2=O)cc1	-3%	14%	-2%	4%	?
CCNc1nc(NCC)n2c(SC(C)C(=O)c3ccc(C)cc3)nnc2n1 (centres undefined)	?	-5%	?	?	13µM*
COC(=O)/C(=C\Nc1ccc(Cl)cc1Cl)NC(=O)c1ccccc1	-28%	3%	10%	43%	?
O=C(CNC1=NCCC1)c1ccc(Cl)cc1	6%	5%	-20%	-41%	7%
COc1ccc(/C=C2\SC(=O)N(CCNC(=O)CCS(=O)(=O)c3ccc(C)cc3)C2=O)cc1	13µM*	2%	3%	9%	21µM*
O=C(Oc1cccc2cccnc12)c1cccc([N+](=O)[O-])c1	0.92µM*	-1%	3.2µM*	3.5µM*	0.73µM*
Cc1ccc(-n2ncc(C(=O)N3CCc4ccccc4C3)c2C2CCN(C(=O)OC(C)(C)C)CC2)cc1C	10µM*	4%	·	·	?
Cc1ccc(-n2cnc3cc(C(=O)NCc4ccccc4Cl)ccc32)c(C)c1	23µM*	5%	·	·	23µM*
Cc1c(Cl)cccc1NC(=S)NCc1ccc(Cl)cc1	-6%	·	·	·	-25%
CC(=NNC(=S)N1CC2CCC(CC2)C1)c1ccncn1	0.037µM*	·	·	·	0.029µM*
O=C(Cc1ccccc1)Nc1ccc(N2CCOCC2)cc1	15%	6%	-14%	19%	-2%
Cc1nn(Cc2ccc(Cl)cc2Cl)c(C)c1NC(=O)C1C2CCC(O2)C1C(=O)O (centres undefined)	?	-7%[56.1 µM]	-14%	?	15µM*
COc1ccc(CCC(=O)NCCc2csc(-c3ccc(F)cc3)n2)cc1	?	-2%	·	·	?
CSc1nc(N)n2nc(-c3ccc(Cl)cc3)cc2n1	4%	·	-4%	20%	-25%
COc1ccc(NC(=O)c2cc([N+](=O)[O-])ccc2O)cc1	8.2µM*	5%	2.8µM*	2.2µM*	5.8µM*
COc1cc(NC(=O)c2cccc(Cl)c2)ccc1NC(=O)c1cccs1	?	5%	2%	?	18µM*
CCCCCCCC1=CC2=C(Cl)C(=O)C(C)(OC(C)=O)C(=O)C2=CO1 (centres undefined)	·	-2%	-4%	19%	·
SMILES	DT40 TDP1 CPT	TDP1 inh	Gal4-VP16 FLuc	RORg inh	TDP1 cell noCPT
COc1ccc(OC)c(CN2CCN(C(=O)c3cc(S(=O)(=O)Nc4ccccc4OC)ccc3C)CC2)c1	?	7%	1%	10%	?
COC(=O)[C@@]1(C)CCC[C@@]2(C)c3ccc(O)c(C(C)C)c3CCC21 (some centres undefined)	16µM*	12%	?	?	10µM*
COc1cc(/C=C/C(=O)OCC(=O)NC(=O)NC(C)(C)C)ccc1OCC#N	21%	3%	7%	?	?
CN1CCN(c2ccccc2NC(=O)c2ccc(-c3ccc(Br)cc3)o2)CC1	3.3µM*	5%	2%	-1%	3.3µM*
COc1ccc(-c2nc(CN3CCC(C(=O)NCCCN4CCN(c5ccccc5F)CC4)CC3)c(C)o2)cc1OC	?	10%	·	·	1.2µM*
CCOC(=O)[C@]12CCC=C1N(Cc1ccccc1)C(=O)[C@H](CC(=O)NCc1ccccc1)C2	?	·	·	·	16µM*
Cc1ccc(-n2c(SCc3ccccc3F)nc3[nH]ncc3c2=O)cc1Cl	21µM*	8%	·	·	15µM*
COC(=O)[C@@]12C[C@@H](CC(=O)N3CCSCC3)C(=O)N(Cc3ccc4c(c3)OCO4)C1=CCC(C)(C)C2	?	·	·	·	15µM*
Oc1ccc(/C=N/Nc2ccnc3cc(Cl)ccc23)c(O)c1O	?	12%	-2%	-26%	?
Cc1cc(C)c(NC(=O)CNC(=O)Cc2sc(C)nc2-c2ccc(F)cc2)c(C)c1	-27%	·	·	·	-9%
CN(C)S(=O)(=O)c1cccc(NC(=O)COC(=O)c2cccn2C)c1	-13%	11%	0%	46%	6%
Cc1ccccc1CN1C[C@H]2CON(C)[C@H]2C[C@H]1c1cccc(Br)c1	0%	·	·	·	-29%
CCCCc1nc2cc(C(=O)NCc3cn(C)nc3C)ccc2o1	?	1%	0.063µM*	1µM*	?
CCOC(=O)Cn1nnnc1C(CC)N(Cc1cc2ccc(C)cc2[nH]c1=O)C1CCCC1 (centres undefined)	1%	3%	7%	-1%	?
Cc1cccc(-c2cc(-c3ccccc3)nc(SCC(=O)Nc3ccccc3)c2C#N)c1	0%	3%	·	·	-2%
CCOC(=O)c1csc(NC(=O)CSc2nnnn2-c2ccc(OC)cc2)n1	?	5%	-1%	21%	?
CCC(C)(C)n1nnnc1CN(Cc1ccco1)Cc1cc2cc3c(cc2[nH]c1=O)OCO3	21µM*	0%	-8%	32%	16µM*
CN1CCN(c2ccc(Cl)cc2NC(=O)c2ccc(S(=O)(=O)N3CCCCCC3)cc2)CC1	?	3%	1%	4%	16µM*
COc1ccc(OC)c(S(=O)(=O)Nc2ccc(-c3ccc4nncn4n3)cc2)c1	2.1µM*	-9%	·	·	2.1µM*
Cc1nn(Cc2ccc(Cl)cc2)c(C)c1NC(=O)C1CC=CCC1C(=O)O (centres undefined)	?	6%	-11%	0%	16µM*
